Laboratory results: PMC4336329 (PLoS ONE, 2015)
About 14,000 (4.5%) of roughly 310,000 compounds showed an effect of 50% or more. The effect is printed as a negative number. The entries come from a sample that favours strong results as a whole.

Each compound was assayed against human ether-à-go-go-related gene (hERG) potassium channel (human, UniProt Q12809) (assay: primary screen, population patch clamp on CHO cells stably expressing hERG; higher = less effect of the substance).
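Note: peak tail current of the secondary pulse compared with the same well before compound.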

Chain of human ether-à-go-go-related gene (hERG) potassium channel (Q12809 whole entry, looked up): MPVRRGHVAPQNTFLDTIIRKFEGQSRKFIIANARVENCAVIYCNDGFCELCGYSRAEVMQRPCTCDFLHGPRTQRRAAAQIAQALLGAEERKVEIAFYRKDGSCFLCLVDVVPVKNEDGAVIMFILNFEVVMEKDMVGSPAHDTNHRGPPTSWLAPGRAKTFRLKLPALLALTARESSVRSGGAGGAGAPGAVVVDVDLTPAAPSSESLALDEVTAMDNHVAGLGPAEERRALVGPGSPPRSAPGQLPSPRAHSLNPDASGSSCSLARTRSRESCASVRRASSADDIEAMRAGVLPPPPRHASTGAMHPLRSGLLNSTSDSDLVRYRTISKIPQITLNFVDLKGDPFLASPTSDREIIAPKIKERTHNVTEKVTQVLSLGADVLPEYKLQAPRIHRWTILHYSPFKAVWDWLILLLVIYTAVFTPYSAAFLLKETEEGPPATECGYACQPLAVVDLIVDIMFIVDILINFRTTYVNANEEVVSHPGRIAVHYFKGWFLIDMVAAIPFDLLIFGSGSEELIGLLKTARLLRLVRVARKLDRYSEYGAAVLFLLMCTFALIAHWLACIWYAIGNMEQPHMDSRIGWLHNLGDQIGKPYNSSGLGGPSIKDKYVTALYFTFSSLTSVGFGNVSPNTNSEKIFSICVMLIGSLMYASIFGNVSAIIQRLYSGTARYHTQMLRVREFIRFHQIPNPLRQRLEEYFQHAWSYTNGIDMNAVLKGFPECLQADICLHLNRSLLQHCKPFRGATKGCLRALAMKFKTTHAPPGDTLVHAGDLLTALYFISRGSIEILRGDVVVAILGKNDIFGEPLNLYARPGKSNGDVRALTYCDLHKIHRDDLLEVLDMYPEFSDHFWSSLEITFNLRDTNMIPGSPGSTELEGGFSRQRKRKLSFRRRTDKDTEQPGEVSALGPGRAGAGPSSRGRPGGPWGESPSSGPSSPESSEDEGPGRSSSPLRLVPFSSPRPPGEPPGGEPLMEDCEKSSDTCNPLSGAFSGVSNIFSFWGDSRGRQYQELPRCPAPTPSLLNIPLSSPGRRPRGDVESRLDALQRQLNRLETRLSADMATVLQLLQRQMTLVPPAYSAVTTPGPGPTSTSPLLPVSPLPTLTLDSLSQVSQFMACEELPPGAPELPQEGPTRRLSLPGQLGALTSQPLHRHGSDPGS

Question: With `Cn1c(N)c(C(=O)NCc2ccccc2Cl)sc1=S` as the compound, how does the “hERG current change (%, negative = inhibition) at 10uM” value read?
Answer: 18%

Question: With `OCCN1CCN(c2nnc(-c3ccccc3)c3ccccc23)CC1` as the compound, how does the “hERG current change (%, negative = inhibition) at 10uM” value read?
Answer: -23.5%

Question: With `COc1ccc(C)cc1NC(=O)C(c1ccccc1)N1CCNC(=O)C1` (stereo not drawn) as the compound, how does the “hERG current change (%, negative = inhibition) at 10uM” value read?
Answer: -5.31%

Question: For `CCCOc1ccc(N2C(=O)CC(N(CCc3ccc(OC)cc3)C(=O)c3cccc(F)c3)C2=O)cc1` (stereo not drawn), which “hERG current change (%, negative = inhibition) at 10uM” value is on record?
Answer: -8.44%

Question: How did the “hERG current change (%, negative = inhibition) at 10uM” value turn out when `CC(/C=N/n1cnnc1)=C\c1ccco1` was run?
Answer: -16.9%

Question: Which “hERG current change (%, negative = inhibition) at 10uM” value does the source give for `O=C(CSc1ccc(-c2ccc(Br)cc2)nn1)N1CCOCC1` here?
Answer: -18.7%

Question: For `O=C(c1ccco1)N1CCN(C(=O)c2ccc(CS(=O)c3cccc(Cl)c3)o2)CC1` (stereo not drawn), which “hERG current change (%, negative = inhibition) at 10uM” value is on record?
Answer: -14%

Question: How did the “hERG current change (%, negative = inhibition) at 10uM” value turn out when `CC(=O)c1ccc(OCC(=O)OC(C)C(=O)NC2CCCCC2C)cc1` (stereo not drawn) was run?
Answer: 26.9%

Question: Which “hERG current change (%, negative = inhibition) at 10uM” value does the source give for `Cc1nnc(NC(=O)CSc2ccc3nnc(-c4ccccn4)n3n2)s1` here?
Answer: -9.79%

Question: Which “hERG current change (%, negative = inhibition) at 10uM” value does the source give for `Clc1ccc(-c2cnc3n2CCCCC3)cc1` here?
Answer: -46.4%

Question: How did the “hERG current change (%, negative = inhibition) at 10uM” value turn out when `CC(CC(=O)N1CCN(S(=O)(=O)c2ccc([N+](=O)[O-])cc2)CC1)c1ccccc1` (stereo not drawn) was run?
Answer: -67.8%

Question: Which “hERG current change (%, negative = inhibition) at 10uM” value does the source give for `CCN1CCCC1CNC(=O)c1cc2c(OC)cccc2[nH]1` (stereo not drawn) here?
Answer: -20.8%

Question: With `C=CCn1c(SCC(=O)Nc2ccc(O)cc2)nc2sc(CC)cc2c1=O` as the compound, how does the “hERG current change (%, negative = inhibition) at 10uM” value read?
Answer: -62.5%

Question: With `O=c1c2ccccc2nnn1CSc1nc2ccccc2c(=O)n1Cc1ccco1` as the compound, how does the “hERG current change (%, negative = inhibition) at 10uM” value read?
Answer: -6.44%

Question: How did the “hERG current change (%, negative = inhibition) at 10uM” value turn out when `NC(=O)CN1CCN(c2ccccc2F)CC1` was run?
Answer: 4.12%

Question: For `COc1cccc(CNCCc2c[nH]c3ccccc23)c1OC.Cl`, which “hERG current change (%, negative = inhibition) at 10uM” value is on record?
Answer: -11.1%

Question: How did the “hERG current change (%, negative = inhibition) at 10uM” value turn out when `O=C(Cc1ccc(-n2c(=O)c3ccccc3n(Cc3ccccc3Cl)c2=O)cc1)NCC1CCCO1` (stereo not drawn) was run?
Answer: -1.93%

Question: With `CN(C)C(=O)c1nc2ccc(Cl)cn2c1CN1CCCC(OCc2ccccc2)C1` (stereo not drawn) as the compound, how does the “hERG current change (%, negative = inhibition) at 10uM” value read?
Answer: -36.2%

Question: With `CC(OC(=O)c1cccs1)C(=O)NC1CC1` (stereo not drawn) as the compound, how does the “hERG current change (%, negative = inhibition) at 10uM” value read?
Answer: -5.98%

Question: Which “hERG current change (%, negative = inhibition) at 10uM” value does the source give for `C=CCNC(=O)/C(=C/c1ccc(Br)cc1)NC(=O)c1ccccc1OC` here?
Answer: -45.9%

Question: How did the “hERG current change (%, negative = inhibition) at 10uM” value turn out when `Cc1ccc2c(c1)c1nnc(SCC(=O)Nc3ccc(N(C)C)cc3)nc1n2CC(=O)O` was run?
Answer: 6%

Question: `CC1CCN(CC(=O)Nc2nccs2)CC1` was tested. Which “hERG current change (%, negative = inhibition) at 10uM” value did it give?
Answer: 13.6%

Question: How did the “hERG current change (%, negative = inhibition) at 10uM” value turn out when `CCCCn1nc(NC(=O)CC)c2cc3cc(OC)ccc3nc21` was run?
Answer: -11.2%

Question: With `O=C(CCCSc1nc2ccccc2c(=O)[nH]1)c1ccc(F)cc1` as the compound, how does the “hERG current change (%, negative = inhibition) at 10uM” value read?
Answer: 3.3%

Question: With `CCCCCCCC[n+]1cccc2c3ccccc3ccc21.[I-]` as the compound, how does the “hERG current change (%, negative = inhibition) at 10uM” value read?
Answer: -84.3%

Question: How did the “hERG current change (%, negative = inhibition) at 10uM” value turn out when `Cc1c2cnn(CC(=O)NCCCN3CCCCC3)c(=O)c2c(C)n1Cc1ccccc1` was run?
Answer: 9.96%

Question: With `CN(Cc1cn(C)nc1-c1ccc(Oc2ccccc2)cc1)Cc1cnc2ccccn12` as the compound, how does the “hERG current change (%, negative = inhibition) at 10uM” value read?
Answer: -54%

Question: Which “hERG current change (%, negative = inhibition) at 10uM” value does the source give for `Cn1c(SCc2nc3ccccc3s2)nnc1-c1cccs1` here?
Answer: -36%

Question: Which “hERG current change (%, negative = inhibition) at 10uM” value does the source give for `CCOC(=O)C1CCN(Cc2cn(C)nc2-c2ccc(Oc3ccccc3)cc2)CC1` here?
Answer: -44.9%

Question: For `Cc1ccccc1CSc1nnc(-c2ccco2)n1Cc1ccco1`, which “hERG current change (%, negative = inhibition) at 10uM” value is on record?
Answer: -75.4%

Question: `CCOc1ccccc1N1CCN(C(=O)c2c(-c3ccccc3Cl)noc2C)CC1` was tested. Which “hERG current change (%, negative = inhibition) at 10uM” value did it give?
Answer: 2.42%

Question: Which “hERG current change (%, negative = inhibition) at 10uM” value does the source give for `O=C(NCc1ccc(F)cc1)N1CCN(C(=O)c2ccccc2)CC1` here?
Answer: -13.5%

Question: With `COc1cc(C(=O)NNC(=O)c2cc(S(=O)(=O)N(C)C)ccc2N2CCCC2)cc(OC)c1OC` as the compound, how does the “hERG current change (%, negative = inhibition) at 10uM” value read?
Answer: 15.1%

Question: `NC(=O)C1CCN(CC(=O)Nc2nccs2)CC1` was tested. Which “hERG current change (%, negative = inhibition) at 10uM” value did it give?
Answer: 10.9%

Question: With `CN1CCN(C2=C(Cl)C(=O)N(c3ccc(Cl)c(Cl)c3)C2=O)CC1` as the compound, how does the “hERG current change (%, negative = inhibition) at 10uM” value read?
Answer: 14.1%

Question: With `O=C(O)CCn1c(=O)[nH]c2ccccc2c1=O` as the compound, how does the “hERG current change (%, negative = inhibition) at 10uM” value read?
Answer: 12.4%

Question: How did the “hERG current change (%, negative = inhibition) at 10uM” value turn out when `O=C(CN1C2CCCC1CC(NC(=O)c1ccco1)C2)Nc1ccccc1` (stereo not drawn) was run?
Answer: -45.2%

Question: With `CCOc1ccc2nc(N(CCCN(C)C)C(=O)c3ccc(C(=O)c4ccccc4)cc3)sc2c1.Cl` as the compound, how does the “hERG current change (%, negative = inhibition) at 10uM” value read?
Answer: -35.5%

Question: How did the “hERG current change (%, negative = inhibition) at 10uM” value turn out when `Cc1ccc(-c2n[nH]c(=S)n2/N=C\c2ccco2)cc1` was run?
Answer: 24.1%

Question: With `Cc1ccc(C(=O)NCC(=O)OCc2nnc(-c3ccc([N+](=O)[O-])cc3)o2)s1` as the compound, how does the “hERG current change (%, negative = inhibition) at 10uM” value read?
Answer: -67.3%

Question: With `COc1cccc(C2CC(c3c(F)cccc3Cl)n3nc(N)nc3N2)c1` (stereo not drawn) as the compound, how does the “hERG current change (%, negative = inhibition) at 10uM” value read?
Answer: -2.6%

Question: `COc1ccc(-c2ncc3ccccn23)cc1` was tested. Which “hERG current change (%, negative = inhibition) at 10uM” value did it give?
Answer: -5.24%

Question: For `CC1=C(C(=O)OC(C)C)C(c2ccccc2)NC(=S)N1C` (stereo not drawn), which “hERG current change (%, negative = inhibition) at 10uM” value is on record?
Answer: 2.43%

Question: How did the “hERG current change (%, negative = inhibition) at 10uM” value turn out when `COc1ccc(NC(=O)CC(C)C)c([N+](=O)[O-])c1` was run?
Answer: -0.754%

Question: With `COc1ccc2c(c1)-c1c(ssc1=S)C(C)(C)N2S(=O)(=O)c1ccc(C)cc1` as the compound, how does the “hERG current change (%, negative = inhibition) at 10uM” value read?
Answer: 2.55%

Question: `Cc1c(CN2CCC(C(=O)Nc3cccc(-c4cccc(Cl)c4)c3)CC2)cnn1C` was tested. Which “hERG current change (%, negative = inhibition) at 10uM” value did it give?
Answer: -61.4%

Question: Which “hERG current change (%, negative = inhibition) at 10uM” value does the source give for `Br.O=C(CN1C2=NCCCN2c2ccccc21)c1cccc(Br)c1` here?
Answer: -71%

Question: With `COc1cccc(OCc2cc(C(=O)N3CCN(C4CCCCC4)C(=O)C3)no2)c1` as the compound, how does the “hERG current change (%, negative = inhibition) at 10uM” value read?
Answer: -3.09%

Question: With `Cc1nc2ncccn2c1-c1csc(Nc2ccccc2)n1` as the compound, how does the “hERG current change (%, negative = inhibition) at 10uM” value read?
Answer: -54.7%

Question: For `Cc1cc(C(=O)NCC(c2ccco2)N2CCCC2)c2ccccc2n1` (stereo not drawn), which “hERG current change (%, negative = inhibition) at 10uM” value is on record?
Answer: 6.54%

Question: Which “hERG current change (%, negative = inhibition) at 10uM” value does the source give for `O=C(C1CCC1)N1CCN(c2ccc(C(F)(F)F)cc2[N+](=O)[O-])CC1` here?
Answer: -64%

Question: For `O=C(O)c1cc([N+](=O)[O-])ccc1C(=O)Nc1ccccc1`, which “hERG current change (%, negative = inhibition) at 10uM” value is on record?
Answer: 12.7%

Question: With `CCCNC(=O)CNC(=S)N(Cc1ccccc1F)C1CCCCC1` as the compound, how does the “hERG current change (%, negative = inhibition) at 10uM” value read?
Answer: -10.8%

Question: `COCC(=O)OC/C(O)=C(\C#N)c1nc2ccccc2[nH]1` was tested. Which “hERG current change (%, negative = inhibition) at 10uM” value did it give?
Answer: 11%
